Source: PubChem (several laboratories)
Shn3 inh set2 = reduction of Shn3 3'UTR firefly luciferase signal, primary screen, Schnurri-3 inhibitor project, cell-based, Clone20 osteoblasts, set 2; Clone20 osteoblast Shn3 3'UTR firefly luciferase, 24 h; 0.52% of 360,000 active; inhibition, % at 12.5 µM;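 active = mean inhibition of at least 75% with every replicate also reaching 75%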;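 also: 0% = median of neutral control wells and 100% = pilot-screen positive control compound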
Peg3 prom inh = Peg3 promoter-driven luciferase inhibitors, primary screen, cell-based, HeLa, luciferase luminescence. 1.7% of 360,000 active. inhibition, % at 20 µM. HeLa PEG-Prom luciferase reporter, overnight;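 active = inhibition of at least 50% at 20 µM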
ABHD5-PLIN5 inh = ABHD5-PLIN5 interaction inhibitors, primary screen, cell lysate, split luciferase complementation, luminescence; 0.78% of 360,000 active; inhibition, % at 4 µM; Split G. princeps luciferase complementation, 4 h; Perilipin-5 (Homo sapiens) + 1-acylglycerol-3-phosphate O-acyltransferase ABHD5 (Homo …;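 active = inhibition above the mean inhibition across every tested compound plus 3 SD, cut at about 22% in these data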;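 also: 0% = DMSO only wells and the 100% control is not disclosed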
PAX8 reporter = inhibitors of PAX8-driven TPO luciferase reporter, primary screen, RMG-I cells, single concentration | SteadyGlo, 24 h | inhibition, % at 12.6 µM | 1.2% of 360,000 active;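 active = mean replicate inhibition at least 60% with every replicate also reaching 60%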;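 also: luciferase light reporting Pax8 driven TPO promoter activity; plate controls were median of neutral control wells for no effect and mitoxantrone controls for full effect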
MITF TRPM1 inh = inhibitors of MITF-dependent TRPM1 promoter reporter, primary screen, cell-based, SK-MEL-5, single point, luciferase; SK-MEL-5 TRPM1 promoter luciferase, 24 h; inhibition, % at 12.5 µM; 0.83% of 330,000 active;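 active = mean inhibition across replicates of 60% or more, whatever share of single replicates reaches that level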
EWS-Fli block = EWS/Fli-driven NR0B1 reporter inhibitors, primary screen, A673 cells, NR0B1 luciferase, luminescence, MLPCN library | viability-normalised | 0.67% of 350,000 active | AID 651661, 2012 | inhibition, % at 12.6 µM;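 active = mean inhibition of at least 50% after viability correction, with every replicate also passing that limit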;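 also: firefly luciferase signal divided by Alamar Blue viability fluorescence both relative to DMSO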
ABHD5 PLIN5 conf = ABHD5-PLIN5 interaction inhibitors, confirmation, biochemical, luminescence; shares compounds with ABHD5-PLIN5 inh; inhibition, % at 4 µM; 67% of 2,200 active; AID 651612, 2012; in the data active = inhibition above about 23%;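 also: 0% = DMSO vehicle wells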
HNF4 counter = HNF4 dimerization inhibitors, counter-screen for ABHD5-PLIN5 interaction inhibitor project, biochemical, split-luciferase complementation, luminescence | inhibition, % at 4 µM | shares compounds with ABHD5-PLIN5 inh | 77% of 2,200 active;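 active = mean inhibition across replicate wells exceeding the computed hit threshold, cut at about 13% in these data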;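 also: light from luciferase halves that rejoin when HNF4 fusion proteins dimerize; 0% = DMSO only wells and the 100% control is not given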
Target sequence (P41235 whole entry, looked up, the tested form may be a part): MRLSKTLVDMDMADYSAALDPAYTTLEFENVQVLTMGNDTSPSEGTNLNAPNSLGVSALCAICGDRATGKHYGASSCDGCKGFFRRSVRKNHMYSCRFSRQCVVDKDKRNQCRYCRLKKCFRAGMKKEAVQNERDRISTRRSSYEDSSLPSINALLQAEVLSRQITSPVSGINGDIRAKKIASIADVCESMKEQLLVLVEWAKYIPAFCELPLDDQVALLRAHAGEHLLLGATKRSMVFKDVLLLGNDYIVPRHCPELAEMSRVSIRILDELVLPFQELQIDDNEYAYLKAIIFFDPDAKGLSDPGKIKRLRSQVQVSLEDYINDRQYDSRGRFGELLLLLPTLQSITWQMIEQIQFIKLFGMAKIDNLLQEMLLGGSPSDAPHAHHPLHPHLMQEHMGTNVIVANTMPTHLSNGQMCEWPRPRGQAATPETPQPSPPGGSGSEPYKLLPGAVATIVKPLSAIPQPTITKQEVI
* = called active by the depositor; ? = inconclusive; · = no result shown; ! = not confirmed by another sample. An excerpt weighted towards active compounds, which were near 3% of everything screened.

SMILES	Shn3 inh set2	Peg3 prom inh	ABHD5-PLIN5 inh	PAX8 reporter	MITF TRPM1 inh	EWS-Fli block	ABHD5 PLIN5 conf	HNF4 counter
C[C@@H]1CCCCO[C@@H](CN(C)C(=O)C2CCCCC2)[C@@H](C)CN([C@@H](C)CO)C(=O)c2cc(NC(=O)Nc3ccc(C(F)(F)F)cc3)ccc2O1	·	·	·	·	·	0	·	·
O=C(Nc1ccc(F)cc1)c1nc(S(=O)(=O)Cc2ccccc2)ncc1Cl	94*	100*	60*	104*	62*	56*	90*	97*
CC=Cc1ccc2n(c1=O)C[C@H]1[C@H](CO)[C@@H](C(=O)Nc3ccc(-c4ccccc4)cc3)[C@@H]2N1CC (mixture of isomers)	·	·	·	-1	·	-14	·	·
O=[N+]([O-])/C=C\c1ccc(N2CCOCC2)cc1	24	14	65*	-4	74*	45	88*	89*
O=C(/C=C/c1ccncc1)c1ccc2c(c1)OCCO2	5	105*	60*	-22	-2	4	78*	74*
CCOc1ccc(NC(=O)CCCc2cc(-c3ccc(OCC)cc3)on2)cc1	12	-11	2	-23	22	·	·	·
Cc1ccc(NC(=O)c2cnccn2)nc1	-61	-178	4	-175	-73	-60	·	·
O=C(NC1CCCCC1)C(c1cccc2ccccc12)n1c(=O)c(-c2ccco2)nc2ccccc21 (stereo not given)	·	·	87*	5	·	16	85*	9
Nc1nsc2ccccc12	-4	51*	45*	·	26	42	57*	64*
COc1ccc(OCC(=O)Nc2ccc3c(c2)nc(CCN2CCC(C)CC2)n3C)cc1	-23	-3	9	15	3	-4	·	·
COc1ccc(Br)cc1/C=C/C(=O)c1ccc(NC(C)=O)cc1	97*	106*	27*	105*	82*	?	85*	81*
CC(C)CC#Cc1ccc2c(c1)O[C@@H](CN(C)C(=O)CN(C)C)[C@@H](C)CN([C@H](C)CO)S2(=O)=O	·	·	·	·	·	8	·	·
Cc1nc(N2CCN(c3ccccn3)CC2)c2c(C)c(C(=O)Nc3ccc(F)cc3F)sc2n1	11	26	-2	12	-24	7	·	·
Cc1noc(C)c1NC(=O)Nc1ccc2c(c1)C(=O)N([C@H](C)CO)C[C@H](C)[C@@H](CN(C)C(=O)Nc1ccc(F)cc1)OCCCC[C@H](C)O2	·	·	·	14	·	-4	·	·
C[C@@H](O)C#Cc1ccc([C@H]2[C@H](CO)N3CCCCN(C(=O)c4cccc(F)c4)C[C@@H]23)cc1	·	·	·	-25	·	-3	·	·
CCOC(=O)N1C2=NC(C(=O)OC)=C(C(=O)OC)[C@@H]3N(C)c4ccc(OC)cc4[C@]23C[C@H]1C(=O)OC	-13	2	-5	-1	6	4	·	·
C[C@H]1CCCCO[C@H](CN(C)C(=O)CCCN(C)C)[C@@H](C)CN([C@@H](C)CO)C(=O)c2cc(NS(=O)(=O)c3ccc(F)cc3)ccc2O1	·	·	·	-30	·	-3	·	·
O=C(N[C@@H]1CC[C@@H](CCNC(=O)c2ccccc2F)O[C@H]1CO)c1ccc2c(c1)OCO2	·	·	·	2	·	-3	·	·
CCS(=O)(=O)N(C)C[C@@H]1N[C@H](CO)[C@@H]1c1ccc(C#CC(C)C)cc1	·	·	·	·	·	-15	·	·
O=C1c2cccc3cccc(c23)C(=O)N1CCO	12	-9	2	-23	·	-7	·	·
CCOc1ccc(N)c(SSc2cc(OCC)ccc2N)c1	-15	-120	73*	-62	-5	-35	82*	97*
O=C1S/C(=C\C=C\c2ccco2)C(=O)N1c1ccccc1	-6	-157	37*	-98	-67	·	28*	36*
Oc1ccccc1-c1cc(-c2ccco2)[nH]n1	-67	-322	27*	·	-52	·	14	14*
O=C(O)Cc1cn(-c2ccccc2)nc1-c1ccccc1	0	1	2	7	1	1	·	·
CCCN(CCC)CC(O)Cn1cc(/C=C/C(=O)c2ccccc2)c2ccccc21 (stereo not given)	15	-7	18	1	-33	21	·	·
SMILES	Shn3 inh set2	Peg3 prom inh	ABHD5-PLIN5 inh	PAX8 reporter	MITF TRPM1 inh	EWS-Fli block	ABHD5 PLIN5 conf	HNF4 counter
O=C1C(Cl)=C(NCCc2ccccc2)C(=O)c2ccccc21	28	63*	27*	-13	?	-14	88*	104*
CCOc1cc(/C=C2\C(=O)N(Cc3ccc(C)cc3)C(C)=C2C(=O)OC)ccc1O	-2	30	23*	·	8	·	50*	39*
COc1ccc(C=NN=C2c3ccccc3-c3ccccc32)cc1O	3	-32	3	11	-22	-4	·	·
CCOc1cc(CNCCO)cc(Br)c1OCc1ccc(Cl)cc1	-13	101*	25*	·	21	·	16	8
O=C1S/C(=C\C=C\c2ccco2)C(=O)N1c1ccc(O)cc1	-2	-364	49*	-36	-57	-65	33*	49*
CCCC#Cc1cnc2c(c1)C(=O)N([C@@H](C)CO)C[C@H](C)[C@@H](CN(C)CCC)O2	·	·	·	·	·	1	·	·
CCOc1ccc2[nH]c(=O)c(CN(Cc3ccco3)C(=O)c3ccc(Br)cc3)cc2c1	6	24	30*	·	9	·	89*	92*
CC1(C)COC(/C=C/c2cccc([N+](=O)[O-])c2)=N1	-42	-29	29*	26	33	-28	46*	49*
O=S(=O)(Cc1nnnn1-c1ccc(Br)cc1)c1ccccc1	5	8	1	4	·	-4	·	·
CC1CC(C)(C)Nc2ccc(OC(=O)c3ccco3)cc21 (stereo not given)	51	-16	28*	·	35	·	71*	61*
O=c1[nH][nH]c2c1[C@H](c1ccc(F)cc1)O[C@H](C1CCCCC1)C2	·	·	28*	-5	·	-13	9	26*
CC1C(=O)NN=C1C(=O)N/N=C\C(Br)=C\c1ccccc1 (stereo not given)	-32	-197	34*	15	-16	-42	6	22*
CC=Cc1ccc2n(c1=O)C[C@H]1[C@H](CO)[C@@H](C(=O)N(C)C)[C@@H]2N1CC1CC1 (mixture of isomers)	·	·	·	-2	·	1	·	·
